According to PubChem BioAssay (NCATS):
Where “and” joins values, the source holds several entries; their conditions need not be identical. Equal entries are not always repeated. Results filed as inconclusive are left out. Calls of active or inactive are those of the source. Unless noted, the call rests on the fitted dose curve; in most records, active means well fitted cell-killing curve with a large enough effect; inconclusive means small, poorly fitted or top-dose-only effect; inactive means flat fitted curve, though single readings scatter.

What was measured:
[1] = Cell Viability - LYMP2-025 (AID 976);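 further: series mostly up to about 92 µM; plate controls were DMSO only for no effect and tetraoctylammonium bromide control for full effect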
Summary of the method: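 Human lymphoblastoid LYMP2-025 cells (2500/well) were pre-incubated 5 hr at 37 C, then treated with compounds for 24 hr at 37 C in complete medium. Viability was read as intracellular ATP by CellTiter-Glo luminescence; AC50 from Hill fits.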

[2] = Cell Viability - LYMP2-002 (AID 977);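 further: series mostly up to about 92 µM; compound exposure lasted 24 h at 37 °C; plate controls were DMSO only for no effect and 92 µM tetraoctylammonium bromide for full effect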
Summary of the method: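 Human lymphoblastoid LYMP2-002 cells, 2500 per well, exposed to compounds for 24 h at 37 C in complete medium; viability read as intracellular ATP by CellTiter-Glo luminescence, AC50 from Hill fits.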

[3] = Cell Viability - LYMP2-006 (AID 978); further: series mostly up to about 92 µM; on the % scale 0 is the no-effect control and ±100 the full control effect; nearly all actives have a fitted effect of over 60% in size
Summary of the method: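 Concentration-dependent loss of intracellular ATP in a human lymphoblastoid line after 24 hr treatment at 37 C was measured by CellTiter-Glo luminescence, with AC50 values obtained from standard Hill-equation modelling.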

[4] = Cell Viability - LYMP2-007 (AID 979);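 further: cells exposed to compound for 24 h before reading; 0% = DMSO only and the negative end = 92 µM tetraoctylammonium bromide; nearly all actives have a fitted effect of over 60% in size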
Summary of the method: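 Human lymphoblastoid cells (2500/well) were plated in complete medium, incubated 5 hr at 37 C, then exposed to compounds for 24 hr at 37 C. Intracellular ATP was read by CellTiter-Glo luminescence after 30 min at room temperature; AC50 from Hill fits.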

[5] = Cell Viability - LYMP2-008 (AID 980); further: on the % scale 0 is the no-effect control and ±100 the full control effect; nearly all actives have a fitted effect of over 60% in size
Summary of the method: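 Human lymphoblastoid cells (2500/well) were plated, held 5 hr at 37 C, then exposed to compounds for 24 hr at 37 C in complete medium. Intracellular ATP was read by CellTiter-Glo luminescence; AC50 from Hill-fitted concentration-response.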

[6] = Cell Viability - LYMP2-010 (AID 981); further: on the % scale 0 is the no-effect control and ±100 the full control effect; nearly all actives have a fitted effect of over 55% in size
Summary of the method: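 Human lymphoblastoid LYMP2-010 cells (2500/well) were preincubated 5 hr at 37 C, then exposed to compounds for 24 hr at 37 C in complete medium. Intracellular ATP was measured by CellTiter-Glo luminescence after 30 min at room temperature; AC50 from Hill-fitted concentration-response.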

[7] = Cell Viability - LYMP2-012 (AID 982);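 further: cellular ATP by luciferase luminescence where a drop means cytotoxicity; cells exposed to compound for one day before reading; 0% = DMSO only and full loss = 92 µM tetraoctylammonium bromide; nearly all actives have a fitted effect of over 55% in size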
[8] = Cell Viability - LYMP2-014 (AID 983);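 further: series mostly up to about 92 µM; plate controls were DMSO only for no effect and 92 µM tetraoctylammonium bromide for full effect; nearly all actives have a fitted effect of over 50% in size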
Summary of the method: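 Human lymphoblastoid cells (2500/well) were pre-incubated 5 hr at 37 C, then exposed to compounds in complete medium for 24 hr at 37 C. Intracellular ATP was read by CellTiter-Glo luminescence after 30 min at room temperature; AC50 from Hill fits.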

[9] = Cell Viability - LYMP2-016 (AID 984); further: on the % scale 0 is the no-effect control and ±100 the full control effect; nearly all actives have a fitted effect of over 55% in size
Summary of the method: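 Acute toxicity in a Coriell human lymphoblastoid line is scored as loss of intracellular ATP over 24 h of treatment in complete medium. CellTiter-Glo signal is fitted across concentrations with the Hill equation to give AC50.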

[10] = Cell Viability - LYMP2-018 (AID 985);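 further: compound exposure lasted 24 hr at 37 °C; plate controls were DMSO only for no effect and tetraoctylammonium bromide at 92 µM for full effect; nearly all actives have a fitted effect of over 50% in size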
Summary of the method: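 Human lymphoblastoid cells (2500/well) were pre-incubated 5 hr at 37 C, then exposed to compounds for 24 hr at 37 C in complete medium. Viability was read as intracellular ATP by CellTiter-Glo luminescence; AC50 values came from Hill-equation fits.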

[11] = Cell Viability - LYMP2-020 (AID 986);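 further: series mostly up to about 92 µM; plate controls were DMSO only for no effect and tetraoctylammonium bromide at 92 µM for full effect; nearly all actives have a fitted effect of over 55% in size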
Summary of the method: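 Human lymphoblastoid cells, 2500/well, were pre-incubated 5 hr at 37 C, then exposed to compounds for 24 hr at 37 C in complete medium. Intracellular ATP was read by CellTiter-Glo luminescence, and AC50 was derived by Hill fitting of concentration-response data.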

[12] = Cell Viability - LYMP2-022 (AID 987)
Summary of the method: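 Human lymphoblastoid cells, 2500/well, preincubated 5 hr at 37 C, then exposed to compounds over a concentration range for 24 hr at 37 C in complete medium. Viability read as intracellular ATP by CellTiter-Glo luminescence after 30 min at room temperature; AC50 from Hill fits.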

[13] = Cell Viability - LYMP2-024 (AID 988);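 further: plate controls were DMSO only for no effect and 92 µM tetraoctylammonium bromide for full effect; nearly all actives have a fitted effect of over 60% in size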
Summary of the method: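 Human lymphoblastoid cells (2500/well) in complete medium were preincubated 5 hr at 37 C, then exposed to compounds for 24 hr at 37 C. Intracellular ATP was read by CellTiter-Glo luminescence; AC50 from Hill-equation fits of concentration-response data.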

[14] = Cell Viability - LYMP2-026 (AID 989); further: on the % scale 0 is the no-effect control and ±100 the full control effect; nearly all actives have a fitted effect of over 50% in size
Summary of the method: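 Human lymphoblastoid cells (2500/well) in complete medium were preincubated 5 hr at 37 C, then exposed to compounds for 24 hr at 37 C. Cellular ATP was read by CellTiter-Glo luminescence; AC50 from Hill-equation fits of concentration-response data.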

[15] = Cell Viability - LYMP1-002 - Assay at 24 hr (AID 993); further: on the % scale 0 is the no-effect control and ±100 the full control effect
Summary of the method: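 Human lymphoblastoid LYMP1-002 cells, 2500/well in complete medium, were treated with compounds for 24 h at 37 C; intracellular ATP was read by CellTiter-Glo luminescence. AC50 values came from Hill-equation fits of qHTS concentration-response data.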

[16] = Cell Viability - LYMP1-002 - Assay at 40 hr (AID 994)
Summary of the method: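 Human lymphoblastoid cells, 2500/well in complete medium, were preincubated 5 hr at 37 C, then exposed to compounds for 40 hr at 37 C. Intracellular ATP was read by CellTiter-Glo luminescence after 30 min at room temperature; AC50 from Hill-equation fits.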

[17] = qHTS Assay for Identification of Small Molecule Inducers of Hypoxia Response (AID 2120; active means well fitted curve in the direction sought with a large enough effect in the signal ratio, with a control signal flat, not every such curve was filed as active; the % refers to the signal ratio; further: 0% is about no effect)
Summary of the method: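 HRE-beta-lactamase reporter in CellSensor HRE-bla ME-180 cells, 2500 cells/well in Opti-MEM with 0.5% dialyzed FBS; compounds tested as titration series, 17 h at 37 degrees C. CCF4 substrate 2.5 h at room temperature; AC50 from 460/530 nm ratio.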

[18] = target: Estrogen receptor (Homo sapiens) (UniProt P03372); experiment: qHTS assay for small molecule antagonists of estrogen receptor alpha signaling (AID 588513; active means well fitted curve in the direction sought with a large enough effect in the signal ratio, with a control signal flat, not every such curve was filed as active; the % refers to the signal ratio; further: on the % scale 0 is the no-effect control and ±100 the full control effect)
Summary of the method: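 Cells were plated at 5000/well and incubated 4 h at 37 C. Compounds were added as 1:2 dilution series, duplicates. 17-beta-estradiol (0.5nM final) was added for 18 h before CCF4 detection.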

[19] = target: Estrogen receptor (Homo sapiens) (UniProt P03372); experiment: qHTS assay for small molecule agonists of estrogen receptor alpha signaling (AID 588514; calls by dose curve;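 further: 0% = vehicle only and 100% = reference agonist; nearly all actives have a fitted effect of over 70% in size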)
Summary of the method: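 ER-alpha-UAS-bla GripTite HEK 293 cells in medium with 2% charcoal/dextran-treated FBS were treated with compound titrations at 37 C for 18 hrs; beta-lactamase reporter read by CCF4 fluorescence after 2 hrs at RT.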

[20] = target: Glucocorticoid receptor (Homo sapiens) (UniProt P04150); experiment: qHTS assay for small molecule agonists of glucocorticoid receptor signaling (AID 588532; active means well fitted curve in the direction sought with a large enough effect in the signal ratio, with a control signal flat; the % refers to the signal ratio;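 further: 100% = dexamethasone at 0.1 µM and 0% = DMSO only wells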); conditions: HeLa MMTV-bla, beta-lactamase ratio, agonist, 18 h; active compounds read high; percent of dexamethasone control, DMSO zero
Summary of the method: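 Cells were plated and rested 3-5 h at 37 C, compounds were added in titration and incubated 18 h, then CCF4 substrate was loaded for 2 h at RT before reading blue/green fluorescence. EC50 came from Hill-equation fitting.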

[21] = target: Glucocorticoid receptor (Homo sapiens) (UniProt P04150); experiment: qHTS assay for small molecule antagonists of glucocorticoid receptor signaling (AID 588533; active means well fitted inhibition curve with a large enough effect in the signal ratio, with a control signal flat, not every such curve was filed as active; the % refers to the signal ratio;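 further: cells stimulated with 2 nM dexamethasone as agonist; on the % scale 0 is the no-effect control and ±100 the full control effect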)
Summary of the method: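 Antagonist-mode qHTS: compound titrations added to GRE-bla HeLa cells, then dexamethasone 2 nM final; 18 h, 37 C. CCF4 FRET fluorescence normalized to dexamethasone and DMSO; IC50 from Hill fit.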

[22] = target: Peroxisome proliferator-activated receptor gamma (Homo sapiens) (UniProt P37231); experiment: qHTS assay for small molecule agonists of peroxisome proliferator-activated receptor gamma signaling (AID 588536; active means well fitted curve in the direction sought with a large enough effect in the signal ratio, with a control signal flat, not every such curve was filed as active; the % refers to the signal ratio;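 further: 0% = DMSO basal wells and 100% = rosiglitazone at 2 µM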)
Summary of the method: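 HEK293 UAS-bla reporter line, 1% charcoal/dextran FBS; titration, 16 h, 37 C; CCF4 loading 2 h RT; fluorescence 460/530 nm. Normalized to rosiglitazone 2 uM = 100%, DMSO = 0%.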

[23] = target: Peroxisome proliferator-activated receptor gamma (Homo sapiens) (UniProt P37231); experiment: qHTS assay for small molecule antagonists of peroxisome proliferator-activated receptor gamma signaling (AID 588537; active means well fitted inhibition curve with a large enough effect in the signal ratio, with a control signal flat, not every such curve was filed as active; the % refers to the signal ratio;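 further: reporter cells co-stimulated with 50 nM rosiglitazone agonist during compound treatment; % of control where 0% means no effect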)
Summary of the method: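 Step one: plate 3000 HEK293 UAS-bla cells per well in medium with 1% stripped serum and hold 6-6.5 h at 37 C. Step two: add compound and 50 nM agonist for 16 h. Step three: CCF4 loading, fluorescence read.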

Peroxisome proliferator-activated receptor gamma (Homo sapiens), sequence (P37231 whole entry, looked up): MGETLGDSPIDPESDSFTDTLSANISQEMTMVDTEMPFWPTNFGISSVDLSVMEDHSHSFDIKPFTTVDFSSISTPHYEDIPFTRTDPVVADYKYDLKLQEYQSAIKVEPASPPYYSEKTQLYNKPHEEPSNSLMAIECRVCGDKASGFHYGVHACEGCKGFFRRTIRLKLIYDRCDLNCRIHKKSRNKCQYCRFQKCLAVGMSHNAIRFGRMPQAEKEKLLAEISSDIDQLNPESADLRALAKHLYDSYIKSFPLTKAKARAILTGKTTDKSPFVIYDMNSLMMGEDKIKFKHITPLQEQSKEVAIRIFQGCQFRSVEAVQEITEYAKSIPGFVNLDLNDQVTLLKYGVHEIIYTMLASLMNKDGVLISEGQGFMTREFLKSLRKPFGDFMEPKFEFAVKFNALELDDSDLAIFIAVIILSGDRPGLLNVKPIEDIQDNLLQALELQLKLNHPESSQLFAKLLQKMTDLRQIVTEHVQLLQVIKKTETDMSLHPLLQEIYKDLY
Estrogen receptor (Homo sapiens), sequence (P03372 whole entry, looked up): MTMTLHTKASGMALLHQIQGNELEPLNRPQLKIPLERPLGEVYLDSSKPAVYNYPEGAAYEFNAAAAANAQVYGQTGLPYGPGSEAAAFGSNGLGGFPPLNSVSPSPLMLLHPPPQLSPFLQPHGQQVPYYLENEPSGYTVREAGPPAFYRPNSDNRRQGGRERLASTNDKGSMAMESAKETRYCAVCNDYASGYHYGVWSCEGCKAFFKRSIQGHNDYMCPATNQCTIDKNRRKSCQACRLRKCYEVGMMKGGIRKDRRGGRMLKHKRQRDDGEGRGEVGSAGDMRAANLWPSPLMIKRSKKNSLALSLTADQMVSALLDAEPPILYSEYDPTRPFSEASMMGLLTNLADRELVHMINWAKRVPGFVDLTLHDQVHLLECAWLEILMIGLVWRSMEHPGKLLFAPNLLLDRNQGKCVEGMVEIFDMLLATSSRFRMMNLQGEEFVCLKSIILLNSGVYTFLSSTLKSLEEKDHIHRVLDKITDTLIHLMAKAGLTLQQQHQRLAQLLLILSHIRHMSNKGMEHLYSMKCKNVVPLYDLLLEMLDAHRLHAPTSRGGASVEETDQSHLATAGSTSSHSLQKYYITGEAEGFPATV
Glucocorticoid receptor (Homo sapiens), sequence (P04150 whole entry, looked up): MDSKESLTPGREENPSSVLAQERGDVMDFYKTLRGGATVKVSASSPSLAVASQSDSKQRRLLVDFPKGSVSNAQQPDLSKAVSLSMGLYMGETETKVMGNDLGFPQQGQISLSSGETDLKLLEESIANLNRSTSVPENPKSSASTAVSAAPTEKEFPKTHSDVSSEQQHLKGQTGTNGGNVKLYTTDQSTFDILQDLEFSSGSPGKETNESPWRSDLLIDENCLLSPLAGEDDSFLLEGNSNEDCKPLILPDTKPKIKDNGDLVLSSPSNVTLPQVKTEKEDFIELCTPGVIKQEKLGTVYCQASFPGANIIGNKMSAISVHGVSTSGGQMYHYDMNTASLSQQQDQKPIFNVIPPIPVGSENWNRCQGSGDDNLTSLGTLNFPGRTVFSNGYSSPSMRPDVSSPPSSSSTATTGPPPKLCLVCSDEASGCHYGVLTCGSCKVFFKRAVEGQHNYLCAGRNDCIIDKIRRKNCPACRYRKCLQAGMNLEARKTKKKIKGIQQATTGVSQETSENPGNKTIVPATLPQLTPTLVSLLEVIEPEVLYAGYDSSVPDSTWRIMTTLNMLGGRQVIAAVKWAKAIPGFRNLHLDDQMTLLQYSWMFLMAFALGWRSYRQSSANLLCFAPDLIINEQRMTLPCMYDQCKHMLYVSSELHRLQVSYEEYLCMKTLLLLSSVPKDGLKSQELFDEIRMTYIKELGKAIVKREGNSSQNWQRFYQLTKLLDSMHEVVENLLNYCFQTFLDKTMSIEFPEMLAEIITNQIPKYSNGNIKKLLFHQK

CCCCOC(=O)c1ccccc1C(=O)OCCCC
inactive: Potency [1] | Potency [2] | Potency [3] | Potency [4] | Potency [5] | Potency [6] | Potency [7] | Potency [8] | Potency [9] | Potency [10] | Potency [11] | Potency [12] | Potency [13] | Potency [14] | Potency [15] | Potency [16] | outcome [17] | Potency [18] | Potency [19] | activation [20] -1.41% and -0.473% | Potency [21] | outcome [22] | Potency [23]
